Measured values taken from PubChem BioAssay (Tox21).
Results filed as inconclusive are left out. The source made the active and inactive calls. Unless noted, calls follow the shape of the dose curve; as a rule, active = well fitted curve in the direction sought with a large enough effect in the repeat runs; inconclusive = weak or mixed curves; inactive = no such curve, though single readings can be large; an effect the other way counts as inactive or inconclusive.

Key:
[1] = Caspase-3/7 induction in HepG2 cells by small molecules, qHTS assay (AID 1346978); also: nearly all actives have a fitted effect of over 15% in size
In short: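 Caspase-3/7 induction was measured by Caspase-Glo 3/7 luminescence (30 min, room temperature) after a 17 hr compound exposure of wild-type HepG2 cells seeded at 2,000 per well and pre-incubated 5 hr.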

[2] = Caspase-3/7 induction in CHO-K1 cells by small molecules, qHTS cell viability counter screen (AID 1346979); also: nearly all actives have a fitted effect of over 35% in size
In short: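 Viability readout by fluorescence (CellTiter-Fluor) on wild-type CHO-K1 cells exposed for 16hr at 37C and 5% CO2 to compounds delivered in DMSO; reagent incubated 1hr before reading.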

[3] = Caspase-3/7 induction in CHO-K1 cells by small molecules, qHTS assay (AID 1346980); also: nearly all actives have a fitted effect of over 15% in size
In short: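 Luminescent Caspase-Glo 3/7 read (30min, room temperature) quantified apoptosis induction. Cells were wild-type CHO-K1, treated with compound for 17hr at 37 C and 5% CO2.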

[4] = Caspase-3/7 induction in HepG2 cells by small molecules, qHTS cell viability counter screen (AID 1346981); also: series mostly up to about 92 µM; nearly all actives have a fitted effect of over 30% in size
In short: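 Wild-type HepG2 cells (2,000/well) were allowed to settle for 5 hr at 37 C, 5% CO2, then dosed with compounds in DMSO by pin transfer. After 16 hr at 37 C, CellTiter-Fluor was added and fluorescence read 1 hr later.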

[5] = biological target: Nuclear receptor subfamily 1 group I member 2 (Homo sapiens) (UniProt O75469); experiment: Human pregnane X receptor (PXR) small molecule agonists, qHTS assay (AID 1346982); also: nearly all actives have a fitted effect of over 35% in size; also: potency is read from the fitted curve at half-maximal effect
In short: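 PXR-Luc HepG2 cells (CYP3A4 promoter-driven luciferase) were seeded in medium with 5% charcoal-stripped FBS, left 5 hr at 37 C, then exposed to compounds in DMSO for 24 hr. Luminescence was read after ONE-Glo addition.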

[6] = biological target: Nuclear receptor subfamily 1 group I member 2 (Rattus norvegicus) (UniProt Q9R1A7); experiment: Rat pregnane X receptor (rPXR) activation by small molecules, qHTS assay (AID 1346983); settings: rPXR luciferase reporter cells, One-Glo luminescence, 24 h; active compounds read high; also: nearly all actives have a fitted effect of over 20% in size
In short: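 Luminescent readout (One-Glo luciferase, 30 min room temperature) followed 24 hr compound treatment at 37 C of rPXR cells plated 2,000 per well and preincubated 5hr; qHTS format with compounds delivered in DMSO.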

[7] = biological target: Nuclear receptor subfamily 1 group I member 2 (Homo sapiens) (UniProt O75469); experiment: CYP3A4 induction through human pregnane X receptor (PXR) by small molecules, qHTS assay (AID 1346984); also: nearly all actives have a fitted effect of over 40% in size
In short: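 DPX-2 cells (HepG2 co-transfected with PXR and CYP3A4 promoter-luciferase) treated with compounds 24 h at 37C; luciferin-IPA CYP3A4 substrate 3uM final added for 3 h, then One-Glo; luminescence read. qHTS format.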

[8] = biological target: Nuclear receptor subfamily 1 group I member 2 (Homo sapiens) (UniProt O75469); experiment: Human pregnane X receptor (PXR) activation by small molecules, qHTS assay (AID 1346985); also: nearly all actives have a fitted effect of over 40% in size
In short: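 DPX-2 cells (HepG2 co-transfected with a PXR response element and a CYP3A4-promoter luciferase construct) were seeded at 2,000 per well, rested 5 hr at 37C, then exposed to DMSO-dissolved compounds for 24 hr. Activation was read as luciferase luminescence.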

[9] = biological target: Acetylcholinesterase (Homo sapiens) (UniProt P22303); experiment: Acetylcholinesterase (AChE) small molecule antagonists: colormetric cell-based qHTS assay (AID 1347395; calls by dose curve; also: nearly all actives have a fitted effect of over 30% in size)
In short: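 Homogeneous whole-cell format. SH-SY5Y cells seeded overnight, dosed with compound (30 min, 37 C, 5% CO2), then given DTNB/acetylthiocholine cocktail for 90 min at 37 C; colorimetric signal.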

[10] = biological target: Acetylcholinesterase (Homo sapiens) (UniProt P22303); experiment: Acetylcholinesterase (AChE) small molecule antagonists: fluorescence cell-based qHTS assay (AID 1347398; calls by dose curve; also: nearly all actives have a fitted effect of over 50% in size); settings: Potency: AChE activity; outcome: AChE activity
In short: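 Fluorimetric cell-based assay: intact SH-SY5Y cells, 30 min compound preincubation at 37 C, acetylthiocholine substrate with thiol probe Thiolite Green, 40 min RT development, fluorescence 490/520 nm.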

[11] = biological target: Acetylcholinesterase (Homo sapiens) (UniProt P22303); experiment: Acetylcholinesterase (AChE) small molecule antagonists: enzyme-based qHTS assay with human liver microsomes (AID 1347399; calls by dose curve; also: nearly all actives have a fitted effect of over 60% in size); settings: Potency: qHTS inhibition; outcome: qHTS inhibition
In short: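 Recombinant human AChE (50 mU/mL in the enzyme mix) and human liver microsomes (0.25 mg/mL final) were preincubated with compound and NADPH (0.25 mg/mL final) for 30 min at 37 C. Acetylthiocholine/DTNB was then added; thiocholine was read colorimetrically after 10 min at room temperature.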

[12] = biological target: Cytochrome P450 2D6 (Homo sapiens) (UniProt P10635); experiment: Cytochrome P450 Family 2 Subfamily D Member 6 (CYP2D6) small molecule antagonists: luciferase reporter qHTS assay (AID 1671196); also: nearly all actives have a fitted effect of over 50% in size; also: potency is read from the fitted curve at half-maximal effect; as to activity change, negative = inhibition: series mostly up to about 120 µM
In short: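 CYP2D6 enzyme–substrate mix was held with compound for 10 min at room temperature, then NADPH regeneration solution was added and the reaction ran 1 h at room temperature. Luciferin product was detected by luminescence after 20 min with detection reagent.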

[13] = biological target: Cytochrome P450 2C19 (Homo sapiens) (UniProt P33261); experiment: Cytochrome P450 Family 2 Subfamily C Member 19 (CYP2C19) small molecule antagonists: luciferase reporter qHTS assay (AID 1671197); also: nearly all actives have a fitted effect of over 65% in size; also: potency is read from the fitted curve at half-maximal effect; as to activity change, negative = inhibition: series mostly up to about 120 µM
In short: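 Relative luminescence units recorded 20 min after the detection reagent stopped a 1 h, 37C CYP2C19 reaction on proluciferin substrate, which was started by NADPH regeneration following 10 min room-temperature compound preincubation; ketoconazole positive control.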

[14] = biological target: Cytochrome P450 2C9 (Homo sapiens) (UniProt P11712); experiment: Cytochrome P450 Family 2 Subfamily C Member 9 (CYP2C9) small molecule antagonists: luciferase reporter qHTS assay (AID 1671198); also: nearly all actives have a fitted effect of over 50% in size; also: potency is read from the fitted curve at half-maximal effect; as to activity change, negative = inhibition: series mostly up to about 120 µM
In short: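 Enzyme-substrate mix preincubated with compound 10 min at room temperature; reaction started with NADPH regeneration solution, 1 h 37C. Luminescent luciferin product read after 20 min detection reagent.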

[15] = biological target: Cytochrome P450 1A2 (Homo sapiens) (UniProt P05177); experiment: Cytochrome P450 Family 1 Subfamily A Member 2 (CYP1A2) small molecule antagonists: luciferase reporter qHTS assay (AID 1671199); also: nearly all actives have a fitted effect of over 50% in size; also: potency is read from the fitted curve at half-maximal effect; as to activity change, negative = inhibition: series mostly up to about 120 µM
In short: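 Human CYP1A2 activity measured with a P450-Glo proluciferin substrate; compounds in DMSO preincubated 10 min at room temperature with enzyme-substrate mix, then NADPH regeneration system added for 1 h. Luciferin detection reagent, 20 min, luminescence read.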

[16] = biological target: Voltage-gated inwardly rectifying potassium channel KCNH2 (Homo sapiens) (UniProt Q12809); experiment: Human Ether-a-go-go-Related Gene (hERG) channel small molecule antagonists: fluorescence cell-based qHTS assay (AID 1671200)
In short: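 Thallium served as the potassium surrogate; its influx into dye-loaded U2OS cells carrying the channel was measured by fluorescence over 2 min.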

[17] = biological target: Cytochrome P450 3A4 (Homo sapiens) (UniProt P08684); experiment: Cytochrome P450 Family 3 Subfamily A Member 4 (CYP3A4) small molecule antagonists: luciferase reporter qHTS assay (AID 1671201)
In short: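 Relative luminescence units after 20 min with luciferin detection reagent served as read-out. Beforehand, CYP3A4 turned over a proluciferin substrate for 1 h at room temperature with NADPH regeneration, following 10 min compound preincubation.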

[18] = biological target: Acetylcholinesterase (Homo sapiens) (UniProt P22303); experiment: Acetylcholinesterase (AChE) small molecule antagonists: enzyme-based qHTS assay (AID 1347397; calls by dose curve; also: nearly all actives have a fitted effect of over 55% in size); settings: Potency: AChE enzyme activity inhibition; outcome: AChE enzyme activity inhibition
In short: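 Absorbance-based detection of thiocholine with DTNB served as the read-out. Recombinant human AChE was exposed to compound for 30 min at RT before a 10 min RT incubation with acetylthiocholine.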
% is scaled to controls: 0 for no effect and ±100 for the full control effect.

Sequence of Cytochrome P450 1A2 (Homo sapiens) (P05177 whole entry, looked up): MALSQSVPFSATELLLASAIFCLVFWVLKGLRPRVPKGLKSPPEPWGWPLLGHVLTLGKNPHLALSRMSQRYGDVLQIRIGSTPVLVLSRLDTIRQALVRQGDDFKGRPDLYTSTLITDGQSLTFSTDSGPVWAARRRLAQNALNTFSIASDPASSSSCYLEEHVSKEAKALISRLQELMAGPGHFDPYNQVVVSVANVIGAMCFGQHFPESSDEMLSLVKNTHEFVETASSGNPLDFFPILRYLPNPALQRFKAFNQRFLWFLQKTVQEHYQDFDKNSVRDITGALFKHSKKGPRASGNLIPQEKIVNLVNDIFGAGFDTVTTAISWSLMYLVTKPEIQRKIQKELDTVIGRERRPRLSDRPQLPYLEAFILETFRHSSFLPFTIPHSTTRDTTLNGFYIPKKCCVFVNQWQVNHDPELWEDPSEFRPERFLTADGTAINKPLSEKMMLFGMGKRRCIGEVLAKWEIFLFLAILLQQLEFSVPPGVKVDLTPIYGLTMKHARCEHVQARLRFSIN
Sequence of Cytochrome P450 3A4 (Homo sapiens) (P08684 whole entry, looked up): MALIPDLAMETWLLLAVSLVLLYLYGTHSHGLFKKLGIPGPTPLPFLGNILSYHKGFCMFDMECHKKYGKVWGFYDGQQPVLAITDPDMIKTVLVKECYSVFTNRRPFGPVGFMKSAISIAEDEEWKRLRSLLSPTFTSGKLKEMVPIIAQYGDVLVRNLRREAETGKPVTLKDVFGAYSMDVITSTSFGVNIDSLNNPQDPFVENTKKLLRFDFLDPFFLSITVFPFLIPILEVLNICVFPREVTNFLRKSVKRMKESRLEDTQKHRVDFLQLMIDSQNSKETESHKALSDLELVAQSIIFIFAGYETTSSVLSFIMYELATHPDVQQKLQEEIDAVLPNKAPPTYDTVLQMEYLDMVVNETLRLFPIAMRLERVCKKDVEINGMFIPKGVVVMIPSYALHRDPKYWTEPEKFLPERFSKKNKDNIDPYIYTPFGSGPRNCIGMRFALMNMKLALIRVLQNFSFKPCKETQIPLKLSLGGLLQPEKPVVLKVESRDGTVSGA
Sequence of Acetylcholinesterase (Homo sapiens) (P22303 whole entry, looked up): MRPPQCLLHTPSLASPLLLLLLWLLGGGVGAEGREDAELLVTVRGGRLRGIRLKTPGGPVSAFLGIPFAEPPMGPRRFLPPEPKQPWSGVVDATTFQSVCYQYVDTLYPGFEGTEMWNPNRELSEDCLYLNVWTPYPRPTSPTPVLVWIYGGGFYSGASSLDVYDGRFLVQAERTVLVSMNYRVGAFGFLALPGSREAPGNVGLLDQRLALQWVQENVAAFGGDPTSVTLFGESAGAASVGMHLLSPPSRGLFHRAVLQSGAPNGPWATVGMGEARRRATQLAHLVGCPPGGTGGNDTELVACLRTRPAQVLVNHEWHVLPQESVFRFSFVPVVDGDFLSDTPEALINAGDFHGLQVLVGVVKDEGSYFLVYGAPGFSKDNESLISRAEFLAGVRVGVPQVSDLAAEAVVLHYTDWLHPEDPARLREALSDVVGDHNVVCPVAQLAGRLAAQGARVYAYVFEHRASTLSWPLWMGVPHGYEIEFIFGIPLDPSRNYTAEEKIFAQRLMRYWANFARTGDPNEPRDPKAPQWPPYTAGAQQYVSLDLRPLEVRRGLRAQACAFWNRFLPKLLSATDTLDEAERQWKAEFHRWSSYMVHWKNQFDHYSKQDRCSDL
Sequence of Cytochrome P450 2C9 (Homo sapiens) (P11712 whole entry, looked up): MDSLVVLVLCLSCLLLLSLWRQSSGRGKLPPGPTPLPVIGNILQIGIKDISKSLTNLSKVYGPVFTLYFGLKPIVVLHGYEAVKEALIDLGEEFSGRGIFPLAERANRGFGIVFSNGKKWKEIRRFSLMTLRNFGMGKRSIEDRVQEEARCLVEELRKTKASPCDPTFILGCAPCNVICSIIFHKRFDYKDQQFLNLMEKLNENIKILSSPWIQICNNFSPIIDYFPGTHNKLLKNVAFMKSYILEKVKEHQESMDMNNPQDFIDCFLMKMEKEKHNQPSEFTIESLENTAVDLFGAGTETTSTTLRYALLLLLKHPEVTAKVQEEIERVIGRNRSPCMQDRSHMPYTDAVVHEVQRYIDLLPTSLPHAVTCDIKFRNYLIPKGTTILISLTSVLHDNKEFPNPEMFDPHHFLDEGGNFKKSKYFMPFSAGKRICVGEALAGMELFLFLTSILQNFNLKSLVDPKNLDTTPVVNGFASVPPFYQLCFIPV
Sequence of Voltage-gated inwardly rectifying potassium channel KCNH2 (Homo sapiens) (Q12809 whole entry, looked up): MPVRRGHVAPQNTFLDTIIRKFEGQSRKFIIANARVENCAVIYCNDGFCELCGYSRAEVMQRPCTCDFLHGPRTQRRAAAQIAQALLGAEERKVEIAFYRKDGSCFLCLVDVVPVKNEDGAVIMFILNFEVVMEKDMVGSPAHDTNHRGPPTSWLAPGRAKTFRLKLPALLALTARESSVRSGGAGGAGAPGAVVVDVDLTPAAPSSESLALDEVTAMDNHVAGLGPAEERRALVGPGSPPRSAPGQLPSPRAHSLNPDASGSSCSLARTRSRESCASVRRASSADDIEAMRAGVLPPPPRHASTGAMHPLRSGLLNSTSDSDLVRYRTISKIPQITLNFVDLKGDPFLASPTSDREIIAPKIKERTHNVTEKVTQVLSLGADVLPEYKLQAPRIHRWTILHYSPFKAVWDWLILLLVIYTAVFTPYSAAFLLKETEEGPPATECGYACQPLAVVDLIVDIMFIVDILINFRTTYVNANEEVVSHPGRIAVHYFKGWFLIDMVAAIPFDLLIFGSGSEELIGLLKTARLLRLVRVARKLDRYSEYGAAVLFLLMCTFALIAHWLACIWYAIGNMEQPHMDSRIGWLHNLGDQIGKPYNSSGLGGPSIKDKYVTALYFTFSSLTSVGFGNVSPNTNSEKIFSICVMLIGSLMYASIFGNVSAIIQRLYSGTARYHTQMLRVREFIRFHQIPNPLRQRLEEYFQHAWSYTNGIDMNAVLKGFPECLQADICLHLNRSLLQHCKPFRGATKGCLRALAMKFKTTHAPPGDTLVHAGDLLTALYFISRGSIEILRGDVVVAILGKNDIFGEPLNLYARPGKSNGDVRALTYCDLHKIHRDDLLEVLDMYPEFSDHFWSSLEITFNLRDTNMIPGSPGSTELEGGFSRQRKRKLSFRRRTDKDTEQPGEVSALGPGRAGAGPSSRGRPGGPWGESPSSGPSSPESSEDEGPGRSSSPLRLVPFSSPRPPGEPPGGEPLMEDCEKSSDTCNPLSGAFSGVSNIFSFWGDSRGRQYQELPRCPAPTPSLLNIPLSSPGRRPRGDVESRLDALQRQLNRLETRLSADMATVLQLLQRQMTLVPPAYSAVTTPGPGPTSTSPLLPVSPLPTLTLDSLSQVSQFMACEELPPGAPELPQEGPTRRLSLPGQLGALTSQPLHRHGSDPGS
Sequence of Cytochrome P450 2D6 (Homo sapiens) (P10635 whole entry, looked up): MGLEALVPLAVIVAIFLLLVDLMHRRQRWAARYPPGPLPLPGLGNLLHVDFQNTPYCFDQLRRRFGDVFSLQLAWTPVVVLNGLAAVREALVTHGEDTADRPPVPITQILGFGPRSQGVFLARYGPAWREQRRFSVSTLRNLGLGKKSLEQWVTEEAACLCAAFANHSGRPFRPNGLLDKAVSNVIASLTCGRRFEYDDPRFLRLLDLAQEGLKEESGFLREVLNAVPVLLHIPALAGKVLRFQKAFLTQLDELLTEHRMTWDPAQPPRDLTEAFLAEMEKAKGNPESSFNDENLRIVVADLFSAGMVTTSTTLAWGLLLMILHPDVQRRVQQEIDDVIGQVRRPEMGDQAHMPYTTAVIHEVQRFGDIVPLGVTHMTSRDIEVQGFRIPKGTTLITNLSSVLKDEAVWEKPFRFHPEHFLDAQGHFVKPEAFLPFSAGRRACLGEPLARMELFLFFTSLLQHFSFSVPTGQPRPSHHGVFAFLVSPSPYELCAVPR
Sequence of Cytochrome P450 2C19 (Homo sapiens) (P33261 whole entry, looked up): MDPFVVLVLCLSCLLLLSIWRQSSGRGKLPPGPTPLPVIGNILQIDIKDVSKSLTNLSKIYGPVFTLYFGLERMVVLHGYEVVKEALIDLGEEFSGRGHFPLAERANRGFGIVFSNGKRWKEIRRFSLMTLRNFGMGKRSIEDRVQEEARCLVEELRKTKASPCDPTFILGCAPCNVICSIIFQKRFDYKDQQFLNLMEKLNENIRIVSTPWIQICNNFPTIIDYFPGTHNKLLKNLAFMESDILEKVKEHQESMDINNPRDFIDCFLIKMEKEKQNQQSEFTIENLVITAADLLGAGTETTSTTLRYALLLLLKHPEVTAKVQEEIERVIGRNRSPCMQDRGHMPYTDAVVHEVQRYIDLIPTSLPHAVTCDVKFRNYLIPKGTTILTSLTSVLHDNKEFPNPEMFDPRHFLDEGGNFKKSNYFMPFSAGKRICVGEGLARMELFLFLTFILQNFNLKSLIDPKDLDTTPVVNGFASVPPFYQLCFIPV
Sequence of Nuclear receptor subfamily 1 group I member 2 (Homo sapiens) (O75469 whole entry, looked up): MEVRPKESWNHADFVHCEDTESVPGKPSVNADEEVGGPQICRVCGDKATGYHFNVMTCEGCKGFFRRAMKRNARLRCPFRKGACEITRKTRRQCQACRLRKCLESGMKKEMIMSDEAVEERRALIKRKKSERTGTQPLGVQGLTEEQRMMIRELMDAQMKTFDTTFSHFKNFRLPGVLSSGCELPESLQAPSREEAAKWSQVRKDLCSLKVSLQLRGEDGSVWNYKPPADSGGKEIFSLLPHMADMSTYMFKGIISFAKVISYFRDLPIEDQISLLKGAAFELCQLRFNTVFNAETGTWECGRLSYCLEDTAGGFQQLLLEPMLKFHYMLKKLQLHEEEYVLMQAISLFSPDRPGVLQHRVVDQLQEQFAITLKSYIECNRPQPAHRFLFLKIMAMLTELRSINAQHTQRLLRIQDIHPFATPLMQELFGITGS

CCCCCCC(=O)CCCCCC/C=C/C[C@@H](O)[C@H](O)[C@@](N)(CO)C(=O)O
inactive: caspase activation [1] 0.643% [at 19 µM] | activity change, negative = cytotoxicity [2] 4.97% [at 19 µM] | caspase-3/7 activation [3] 2.67% [at 19 µM] | activity change, negative = cytotoxicity [4] 5.08% [at 19 µM] | activation [5] -4.6% [at 19 µM] | max activation [6] -5.78% | Potency [7] | Potency [8] | activity, negative = inhibition [9] 0.986% [at 23.6 µM] | activity change, negative = inhibition [10] -0.579% [at 23.8 µM] | activity change, negative = inhibition [11] -0.169% [at 23.6 µM] | activity change, negative = inhibition [12] -0.222% [at 23.6 µM] | activity change, negative = inhibition [13] 14.2% [at 23.6 µM] | activity change, negative = inhibition [14] 9.38% [at 23.6 µM] | activity change, negative = inhibition [15] -0.0703% [at 23.6 µM] | activity change, negative = inhibition [16] 0.803% [at 15.8 µM] | activity change, negative = inhibition [17] 24.6% [at 23.6 µM]

ClCC1CO1 (stereo not drawn)
inactive: outcome [1] | Potency [2] | outcome [3] | Potency [4] | Potency [5] | max activation [6] -3.74% | Potency [7] | Potency [8] | Potency [9] | Potency [18] | Potency [10] | Potency [11] | Potency [12] | Potency [14] | Potency [15] | Potency [16] | Potency [17]
active: Potency [13] 24.3 µM

CCNc1nc(Cl)nc(NC(C)(C)C)n1
active: Potency [5] 30.6 µM | Potency [13] 35.6 µM | Potency [15] 11.2 µM
inactive: outcome [1] | Potency [2] | outcome [3] | Potency [4] | Potency [9] | Potency [18] | Potency [10] | Potency [11] | Potency [12] | Potency [17]

CCN[C@@H](C)Cc1ccccc1
inactive: outcome [1] | Potency [2] | outcome [3] | Potency [4] | Potency [5] | Potency [9] | Potency [18] | Potency [10] | Potency [11] | Potency [14] | Potency [16] | Potency [17]
active: Potency [12] 6.28 µM

CC(C)c1ccc(O)cc1
inactive: outcome [1] | Potency [2] | outcome [3] | Potency [4] | Potency [5] | Potency [9] | Potency [18] | Potency [10] | Potency [11] | Potency [12] | Potency [13] | Potency [16] | Potency [17]
active: Potency [15] 22.4 µM

O=C(Cl)/C=C/C(=O)Cl
inactive: outcome [1] | Potency [2] | outcome [3] | Potency [4] | Potency [5] | Potency [9] | Potency [18] | Potency [10] | Potency [11] | Potency [12] | Potency [13] | Potency [15] | Potency [16] | Potency [17]

CCCOC(=O)c1cncn1C(C)c1ccccc1 (stereo not drawn)
active: Potency [13] 2.45 µM | Potency [14] 13.8 µM | Potency [15] 17.4 µM
inactive: outcome [1] | Potency [2] | outcome [3] | Potency [4] | Potency [5] | Potency [9] | Potency [10] | Potency [11] | Potency [12]

CCSC(=O)Cl
inactive: outcome [1] | Potency [2] | outcome [3] | Potency [4] | Potency [5] | Potency [9] | Potency [18] | Potency [10] | Potency [11] | Potency [13] | Potency [14] | Potency [15] | Potency [16] | Potency [17]

CC(C)C(C)(N)C#N (stereo not drawn)
inactive: outcome [1] | Potency [2] | outcome [3] | Potency [4] | Potency [5] | Potency [9] | Potency [10] | Potency [11] | Potency [12] | Potency [13] | Potency [14] | Potency [16] | Potency [17]
